A selection: hits, their analogues and other compounds. The true share with any hit is near 18%.
TDP1 cell CPT = growth inhibition of DT40 Tdp1-/-;hTDP1 cells with camptothecin (screen for TDP1 inhibitors); chicken DT40 Tdp1-/-;hTDP1 cells + 20 nM CPT, ATP luminescence, 48 h; Potency, µM (highest dose often 46.2 µM), inactives show at the highest dose activity change, negative = growth inhibition, usual class: inhibitors; hit rate 12% among 420,000; also: potency is read from the fitted curve at half-maximal effect; nearly all actives have a fitted effect of over 55% in size
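Chicken DT40 Tdp1-/- cells complemented with human TDP1, 400 cells/well, exposed to compounds plus 20 nM camptothecin for at least 48 h at 37 C; viability read as ATP content by CellTiter-Glo luminescence.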
LDHA block = inhibitors of human lactate dehydrogenase A; AID 1347041; P00338; activity change, % (values are at about 110 or 230 µM); purified LDHA, NADH/diaphorase-resazurin fluorescence; hits give low values; hit rate 0.15% among 480,000; in the data active = activity change below about -30%; inconclusive = mostly about -25% to -30%;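 also: plate controls were DMSO wells for no effect and wells without enzyme for full effect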
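Resorufin fluorescence (ex540/em590), read at 0 and 20 min after diaphorase/resazurin addition, reports the NADH left after a 5 min room-temperature reaction of 2 nM human LDH5 with 0.06 mM NADH and 0.2 mM pyruvate.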
RORgamma inh = ROR gamma (mouse) transcription inhibition; hit rate 5.4% among 310,000; Drosophila S2 Gal4-RORgamma UAS-luciferase reporter, 20 h; Potency, µM (top dose mostly 53.6 µM), inactives show top-dose activity change, negative = inhibition, actives largely listed as inhibitors; AID 2551; P51450; also: potency is read from the fitted curve at half-maximal effect; nearly all actives have a fitted effect of over 60% in size
Target sequence (P51450 whole entry, looked up, the tested form may be a part): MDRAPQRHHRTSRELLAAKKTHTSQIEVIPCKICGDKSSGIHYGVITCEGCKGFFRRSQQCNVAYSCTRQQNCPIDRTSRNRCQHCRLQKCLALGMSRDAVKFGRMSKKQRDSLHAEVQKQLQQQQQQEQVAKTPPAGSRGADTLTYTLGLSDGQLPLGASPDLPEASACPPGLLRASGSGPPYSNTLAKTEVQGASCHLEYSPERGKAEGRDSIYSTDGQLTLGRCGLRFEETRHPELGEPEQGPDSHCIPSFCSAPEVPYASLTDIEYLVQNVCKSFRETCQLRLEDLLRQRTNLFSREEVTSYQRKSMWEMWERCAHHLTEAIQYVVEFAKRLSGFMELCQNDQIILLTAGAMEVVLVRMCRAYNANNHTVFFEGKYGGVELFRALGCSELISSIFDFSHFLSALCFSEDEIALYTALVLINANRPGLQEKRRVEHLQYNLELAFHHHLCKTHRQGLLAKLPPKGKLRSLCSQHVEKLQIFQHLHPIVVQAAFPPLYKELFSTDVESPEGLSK
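Using a luciferase readout, inhibitors were identified by reduced reporter activity in Drosophila cells coexpressing a copper-inducible Gal4–ROR gamma fusion and UAS-driven Photinus luciferase, incubated 20 hr after 700 uM copper sulfate.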
IL1B secr inh = blocks inflammasome-driven IL-1 beta release; THP-1 LPS/ATP IL-1B secretion, AlphaLISA, 16 h; hits give low values; activity change, % at 57.5 µM; hit rate 4.7% among 360,000; in the data active = activity change below about -50%; inconclusive = mostly about -30% to -49%
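THP-1 cells pretreated 1 hr with compounds (up to 57.5 uM final), then stimulated with LPS (250 ng/mL final) plus ATP (1.25 mM final); secreted IL-1B measured by AlphaLISA after 16 hr, decreased signal indicating inhibition.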
Gal4-VP16 FLuc = counter-screen for ROR gamma inhibitors: Gal4-VP16 reporter | Drosophila S2 Gal4-VP16 UAS-luciferase, luminescence, 20 h | Potency, µM (series often up to 53.6 µM), inactives show at the highest dose activity, negative = inhibition, hits mostly inhibitors | hit rate 3.5% among 310,000;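 also: Gal4-VP16 expression switched on by copper sulfate through the metallothionein promoter; potency is read from the fitted curve at half-maximal effect; nearly all actives have a fitted effect of over 50% in size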
DT40 TDP1 no CPT = qHTS for Inhibitors of human tyrosyl-DNA phosphodiesterase 1 (TDP1): qHTS in cells in absence of CPT | AID 686978, 2013 | hit rate 15% among 420,000 | DT40 Tdp1-/- hTDP1 cells, no CPT, ATP luminescence, 48 h | Potency, µM (titrated, usually from 46.2 µM), inactives show top-dose activity change, negative = growth inhibition, actives largely listed as inhibitors; also: potency is read from the fitted curve at half-maximal effect; nearly all actives have a fitted effect of over 55% in size
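No-CPT arm: Tdp1-/-;hTDP1 DT40 cells (400/well) plus compounds, incubated ≥48 hr at 37 °C. Readout CellTiter-Glo luminescence.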
* = called active by the depositor; u = inconclusive; x = no result given; [ ] = another dose, or the depositor's remark. Unless noted, calls follow the shape of the dose curve; as a rule, active = well fitted curve in the direction sought with a large enough effect; inconclusive = small, poorly fitted or top-dose-only effect, or another doubt; inactive = no such curve, though single readings can be large; an effect the other way counts as inactive or inconclusive. Unless noted, % is scaled to controls: 0 for no effect and ±100 for the full control effect.

SMILES	TDP1 cell CPT	LDHA block	RORgamma inh	IL1B secr inh	Gal4-VP16 FLuc	DT40 TDP1 no CPT
Cc1cc(N(C)C)nc(Nc2ccccc2)n1	-18%	-3	x	-79*	x	u
O=C(NCc1nc2ccccc2[nH]1)c1c(F)c(F)c(F)c(F)c1F	-2%	-5	-9%	-78*	-18%	18%
Cc1[nH]c2ccc(F)cc2c1CCN(Cc1cccnc1)C(=S)Nc1cccc(F)c1	u	2	-34%	-15	-8%	-54%
CCC(C)(C)c1nnc(NC(=O)C2CCN(C(=O)c3ccco3)CC2)s1	21µM*	-8	17%	25	4%	u
CN1C(=O)COc2ccc(NC(=O)C(=O)NC3CC(C)(C)NC(C)(C)C3)cc21	x	13	x	x	x	x
CCOc1ccc2nc(Cl)c(C3CC(c4ccc(OC)cc4)=NN3S(C)(=O)=O)cc2c1 (configuration not stated)	8.2µM*	1	x	x	x	16µM*
Cc1cc(Cl)ccc1NC(=S)NCC(C)C	u	-3	4.5µM*	-4	7.1µM*	29µM*
O=S(=O)(c1ccc(Cl)cc1)N1CCN(Cc2ccc(O)c3ncccc23)CC1	6.5µM*	14	1µM*	38	2.8µM*	5.8µM*
S=c1[nH]nc([C@@H]2C[C@H]2c2ccccc2)n1-c1ccccc1Cl	-1%	-3	1.4µM*	0	10µM*	-7%
O=C1C=C(NCCN2CCOCC2)C(=O)c2cnccc21	x	x	10µM*	x	u	x
CCOC(=O)Cc1nnc2c(Nc3ccc(C)cc3)nc3nonc3n12	-23%	0	0%	14	-10%	-20%
O=C(c1cn[nH]c1-c1ccccc1)N1CCN(S(=O)(=O)c2cccc(C(F)(F)F)c2)CC1	x	8	x	x	x	x
Cc1ccc([C@H]2C[C@@H](O)[C@H](n3cc(C4CC4)nn3)CN2CC2CCCCC2)cc1	u	-2	x	-4	x	18µM*
Cc1cccc(Nc2nnc(SCC(=O)NCC3CCCO3)s2)c1 (configuration not stated)	-26%	1	x	18	x	-20%
O=S(=O)(c1ccc(-c2csc(Nc3ccc(F)cc3)n2)cc1)N1CCOCC1	x	-10	x	x	x	x
O=C(CCS(=O)(=O)c1ccc2c(c1)CCN2C(=O)C1CC1)NC1CCCCCC1	x	-1	x	x	x	x
CC(O)(c1ccccc1)C(C(c1ccccc1)N1CCOCC1)N1CCOCC1 (configuration not stated)	5%	-5	x	2	x	-14%
CCc1nnc(NC(=O)c2ccccc2NC(=O)C2CCN(C(=O)c3ccco3)CC2)s1	14µM*	3	x	x	x	11µM*
CC(C)CNc1ncnc2onc(-c3ccc(Cl)cc3)c12	-27%	-2	x	x	x	-25%
Cc1ccc2nc(C)c(C(=O)NC3CCN(Cc4ccccc4)CC3)cc2c1	x	-1	x	x	x	x
O=C(Nc1cccnc1)c1cc(-c2ccccc2)on1	-21%	-1	3%	21	2%	-25%
Cc1cc(C)n(CCc2nc(-c3cc4ccccc4o3)cs2)n1	18µM*	0	u	-10	-30%	18µM*
CC(C)(C)C#CCn1c(/C=[N+](\[O-])C2CCCCC2)nc2ccccc21	12µM*	5	10µM*	18	-13%	18µM*
CCOc1ccc2c(c1)cc(C(=O)NCCOc1ccc(Cl)cc1)n2C	x	11	x	x	x	x
CCn1c(NC(=O)c2ccc(COc3ccc(C)cc3[N+](=O)[O-])o2)nc2ccccc21	16µM*	5	2.2µM*	-11	5µM*	u
SMILES	TDP1 cell CPT	LDHA block	RORgamma inh	IL1B secr inh	Gal4-VP16 FLuc	DT40 TDP1 no CPT
O=c1cc(-c2ccccc2)sc2c1ccc1ccccc12	x	-7	x	x	x	x
COc1ccc(-c2cc(CCC(=O)N3CCN(c4cc(C)ccc4C)CC3)[nH]n2)cc1	u	-3	x	-5	x	23µM*
COc1ccc(OC)c(S(=O)(=O)N2CCN(C(=O)c3cc4c(s3)CCCCC4)CC2)c1	x	1	x	x	x	x
Cc1ccccc1N(CC(=O)NCCN1CCOCC1)S(=O)(=O)c1ccccc1	x	-6	x	x	x	x
O=C(CCc1ccc(F)c(F)c1)N1CC=C(c2c[nH]c3ncccc23)CC1	x	33	x	x	x	x
Cc1ccc2cc(CCl)c(Cl)nc2c1	16µM*	-1	-8%	16	2%	21µM*
Cc1c(-c2ccccn2)c(=O)[nH]n1-c1ccc(F)cc1	4%	2	6.3µM*	28	u	-13%
N#Cc1ccc(NCCCNc2ccc(C#N)cn2)nc1	x	1	x	x	x	x
Cc1ccc(-n2nnnc2SC(C(=O)N2CCCC2)c2ccccc2)cc1C (configuration not stated)	x	-7	x	x	x	x
COc1ccc(/C=C/C(=O)Nc2ccc3c(c2)Cc2ccccc2-3)cc1	x	-1	x	x	x	x
CCc1ccccc1NC(=O)Cn1nc(-c2cc(C)ccc2C)c2c(c1=O)CCCC2	u	-12	x	x	x	15µM*
COc1ccc(N(Cc2cc3cccc(C)c3[nH]c2=O)S(=O)(=O)c2ccc(OC)cc2)cc1	u	-1	0%	-10	-6%	u
CN(C)c1ccc(C2CCc3ccccc3N2C(=O)c2ccccc2)cc1 (configuration not stated)	11µM*	7	x	x	x	7.9µM*
COc1cc(NC(=O)CCc2c(C)nn(-c3ccc(N4CCCCC4)nn3)c2C)cc(OC)c1OC	21µM*	12	x	x	x	u
CCc1ccccc1N(CC)C(=O)Cn1nc(Cc2cccnc2)c2ccccc2c1=O	x	5	x	x	x	x
Cc1ccc(S(=O)(=O)N2CCN(C)CC2)c(C)c1N(C)S(=O)(=O)c1ccc(Cl)cc1	u	-1	-33%	-13	-13%	23µM*
CCCc1n(CC(O)COCc2ccccc2)c2ccccc2[n+]1C (configuration not stated)	23µM*	u	3%	9	1%	23µM*
CC(=O)NCCC(=O)Nc1cc(S(=O)(=O)N2CCCCC2)ccc1N1CCCCC1	u	-3	x	-2	x	23µM*
Cc1ccccc1CN1CCCC(C(=O)Nc2ccc(-c3ccn[nH]3)cc2)C1 (configuration not stated)	16µM*	-7	39%	u	-2%	u

Screening results from PubChem BioAssay.
